Compound activity from PubChem.
Rows were chosen to be rich in hits. Some 5.4% of all compounds tested hit in one or more screens of this group.
A3G deaminase: blocks human APOBEC3G single-stranded DNA deamination; 0.28% of 330,000 active; recombinant A3G, ssDNA deamination FAM/TAMRA fluorescence; Q9HC16; inhibition, % at 20 µM;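 active = inhibition of at least 40% at 20 µM, with no more than 30% in the related APOBEC3A deaminase screen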;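 note: plate controls were DMSO wells with A3G for no effect and wells lacking A3G enzyme for full effect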
ALR inh: blocks human ALR sulfhydryl oxidase activity; P55789; purified ALR, DTT oxidation, H2O2 HRP-luminol luminescence; inhibition, % (test concentration not listed); 3.8% of 290,000 active;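 active = mean replicate inhibition above about 79%, with every replicate also reaching it, limit read from the data; inconclusive = only one of the two criteria met; inactive = mean below limit and not every replicate reaching it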
Target sequence (P55789 whole entry, looked up): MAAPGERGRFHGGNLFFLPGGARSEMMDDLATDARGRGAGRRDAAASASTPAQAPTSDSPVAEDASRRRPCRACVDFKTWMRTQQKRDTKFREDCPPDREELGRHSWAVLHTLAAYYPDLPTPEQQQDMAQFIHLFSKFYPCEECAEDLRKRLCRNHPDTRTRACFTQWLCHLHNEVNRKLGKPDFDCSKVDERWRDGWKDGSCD
PHOSPHO1 inh: PHOSPHO1 (human) inhibition; Q8TCT1; recombinant PHOSPHO1, absorbance phosphatase assay; inhibition, % at 13.3 µM; 1.1% of 290,000 active; AID 1565; in the data active = inhibition above about 60%
Target sequence (Q8TCT1 whole entry, looked up): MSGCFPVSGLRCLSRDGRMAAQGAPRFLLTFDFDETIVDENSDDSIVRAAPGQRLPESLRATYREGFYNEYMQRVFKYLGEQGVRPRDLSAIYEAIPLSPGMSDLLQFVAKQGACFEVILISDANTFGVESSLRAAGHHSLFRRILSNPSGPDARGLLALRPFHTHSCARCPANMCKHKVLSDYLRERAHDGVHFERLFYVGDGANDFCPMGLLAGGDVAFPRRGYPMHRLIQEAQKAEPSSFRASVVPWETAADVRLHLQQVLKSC
aDG glyco act: increases alpha dystroglycan glycosylation; Pro5-aDG cells, alpha-DG glycosylation AlphaScreen (IIH6); 0% Pro5, 100% B10-LARGE cell signal; activation, % at 10 µM; 0.22% of 360,000 active; AID 624168;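 active = activation of at least 8% versus controls, or a plate z-score of at least 8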;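 note: Pro5 are CHO cells carrying HIG-tagged alpha-DG that lacks glycosylation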
rCAG binder-1: r(CAG) repeat RNA binding; TO-PRO-1 dye displacement fluorescence; inhibition, % at 3 µM; 1.3% of 370,000 active;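 active = inhibition above the plate cutoff, the mean of all test compounds on that plate plus 3 SD, cut at about 35% in these data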;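 note: 0% = DMSO alone and 100% = 100 µM mitoxantrone as full dye displacement; higher means more dye released from RNA so lower well fluorescence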
APOBEC3A inh: inhibitors of human APOBEC3A DNA deaminase; AID 493011; 0.41% of 330,000 active; P31941; recombinant A3A, FAM/TAMRA ssDNA deamination fluorescence; inhibition, % at 20 µM;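 active = at least 40% inhibition at 20 µM here, with at most 30% in a related deaminase screen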;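 note: plate controls were A3A with DMSO for no effect and wells lacking A3A enzyme for full effect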
Target sequence (P31941 whole entry, looked up): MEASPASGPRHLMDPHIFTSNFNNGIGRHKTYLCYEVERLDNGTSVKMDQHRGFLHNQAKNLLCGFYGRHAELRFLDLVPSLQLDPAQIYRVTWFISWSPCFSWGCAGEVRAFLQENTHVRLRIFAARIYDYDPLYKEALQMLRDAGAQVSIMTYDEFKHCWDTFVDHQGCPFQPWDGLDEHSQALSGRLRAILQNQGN
rCAG binder conf: r(CAG) RNA repeat binding, confirmation; 70% of 4,300 active; inhibition, % at 3 µM; shares compounds with rCAG binder-1; TO-PRO-1 dye displacement fluorescence;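 active = inhibition above a per-plate cutoff, the mean inhibition of sample wells plus 3 SD, cut at about 35% in these data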;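 note: loss of TO-PRO-1 fluorescence as compound displaces dye from 1x1 AA loop RNA; 0% = DMSO only wells and 100% = 100 µM mitoxantrone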
dCAG dye counter: disrupts DNA CAG TO-PRO-1 complex, flagging rCAG hits; inhibition, % at 3 µM; d(CAG) DNA oligo TO-PRO-1 dye displacement, fluorescence; AID 652068; 94% of 4,300 active; shares compounds with rCAG binder-1;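 active = inhibition above its plate's cutoff, the mean test-well inhibition plus 3 SD, cut at about 4.8% in these data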;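 note: 0% = DNA dye mix with DMSO and 100% = 100 µM mitoxantrone; hits displace the dye from DNA and so lower well fluorescence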
dCAG dye DR: counter-screen for rCAG binders: inhibitors of DNA CAG TO-PRO-1 complex; 20% of 250 active; DNA CAG/GTC duplex TO-PRO-1 dye displacement fluorescence; IC50, µM; shares compounds with rCAG binder-1; in the data active = IC50 below about 10 µM
dCAG TOPRO ctr: inhibits DNA CAG/GTC TO-PRO-1 complex, rCAG binder counter-screen; IC50, µM; d(CAG) DNA duplex TO-PRO-1 dye displacement, fluorescence; shares compounds with rCAG binder-1; 80% of 30 active
rCAG binder-2: r(CAG) repeat RNA binding, TO-PRO-1 displacement | shares compounds with rCAG binder-1 | r(CAG) RNA TO-PRO-1 dye displacement, fluorescence | IC50, µM | 100% of 30 active | AID 720651
Numbers without * were called inactive; i = inactive; ? = inconclusive; / = not tested or not shown. Unless noted, the rule behind the calls is not given here.

SMILES	A3G deaminase	ALR inh	PHOSPHO1 inh	aDG glyco act	rCAG binder-1	APOBEC3A inh	rCAG binder conf	dCAG dye counter	others
C=CCN1C(=O)/C(=C/c2ccc(OC(C)=O)c(OCC)c2[N+](=O)[O-])SC1=S	/	/	-37	0	80*	/	42*	12*
O=C(Nc1ncnc2sc3c(c12)CCCC3)c1ccncc1	-4	-13	12	0	-3	-4	/	/
Cc1noc(NS(=O)(=O)c2ccc(NC(=O)c3nn(-c4ccccc4)ccc3=O)cc2)c1C	-5	-3	8	0	35*	-25	21	5.7*
CCOc1ccc(/C=C2\SC(=S)N(C)C2=O)cc1OC	10	-5	43	0	4	2	/	/
Fc1ccccc1-c1n[nH]c(=S)n1N=Cc1ccc(OCc2ccccc2)cc1	/	/	/	/	70*	/	58*	20*
CCN(CC)CCCNC(=O)Cn1nc(-c2ccccc2)ccc1=O	2	-8	-12	0	3	2	/	/
O=C(CCN1C(=O)/C(=C\c2ccco2)SC1=S)Nc1ccc(C(=O)O)c(O)c1	63	/	30	0	86*	86	79*	37*
COCCNC(=O)c1onc(CCl)c1C(=O)OC	-11	48	35	0	1	-5	/	/
N#C/C(=C\c1ccccc1OCc1ccc(C(=O)O)cc1)c1ccccc1	-3	8	-2	0	35*	0	30	5.3*
O=C(Nc1cccc2ccccc12)N1CCN(c2ncccn2)CC1	-9	-15	34	0	2	3	/	/
O=C(O)CN1C(=O)/C(=C\c2cccc(OCc3ccc(F)cc3)c2)SC1=S	-7	68	48	0	81*	-2	80*	44*
O=C(C(=O)N1CCN(S(=O)(=O)c2ccc(C(F)(F)F)cc2)CC1)c1cccc(C(F)(F)F)c1	/	/	/	/	0	/	/	/
O=S1(=O)c2ccc(Br)cc2OC[C@@H](c2ccccc2)N1Cc1cn(Cc2ccccc2)nn1	/	/	/	/	7	/	/	/
COC(=O)CNC(=O)CNC(=O)c1nn(-c2ccc(OC)c(OC)c2)c(=O)c2ccccc12	-4	/	-8	0	-1	-3	/	/
Cc1ccc(NC(=S)N(Cc2ccc(Br)cc2)Cc2ccc(C(=O)O)cc2)cc1C	-6	21	-19	0	54*	2	71*	31*	dCAG dye DR=i;dCAG TOPRO ctr=4.6*;rCAG binder-2=2*
Cn1c(CNc2nc3ccccc3n2CCN2CCCCC2)nc2ccccc21	-6	-7	29	3	-6	-2	/	/
CCCS(=O)(=O)N1CCCC(C(=O)NCCCN(C)Cc2ccccc2)C1 (configuration not stated)	-7	1	-16	0	0	1	/	/
O=C(NCc1ccccc1)[C@H]1CCCN1C(=O)[C@H]1CCCN1C(=O)c1cccc2ccccc12	/	/	/	/	1	/	/	/
O=S(=O)(Nc1nc2ccccc2nc1NCC1CCCO1)c1cc(Cl)ccc1Cl (configuration not stated)	-5	46	20	0	71*	-2	49*	14*
COc1cccc(/C=C2\CC3(OC(=O)c4ccco4)CCCN2C3)c1 (configuration not stated)	/	/	/	/	2	/	/	/
S=C(Nc1ccc(Cl)cc1)OC1CCC12CCC(c1ccccc1)CC2 (configuration not stated)	/	/	/	/	7	/	/	/
COc1cc(-c2nnc(SCc3cc(=O)oc4cc(O)c(O)cc34)o2)cc(OC)c1OC	47	/	50	0	59*	55	64*	30*
Cc1ccc(N(C)c2nc(N)nc(N)c2N=O)cc1	/	/	/	/	-74	/	/	/
O=C(CN(C(=O)OCC1c2ccccc2-c2ccccc21)[C@@H](Cc1ccccc1)C(=O)O)OCc1ccc(C(=O)NCc2ccccc2)cc1	/	/	/	/	61*	/	70*	27*	dCAG dye DR=>30
COc1ccc(OC)c(-c2csc(NC(=O)CSCC(=O)Nc3cc(C)on3)n2)c1	-7	/	/	1	3	-2	/	/
SMILES	A3G deaminase	ALR inh	PHOSPHO1 inh	aDG glyco act	rCAG binder-1	APOBEC3A inh	rCAG binder conf	dCAG dye counter	others
COc1cc(/C=C/C(=O)O)ccc1OS(=O)(=O)c1c(C)c(C)cc(C)c1C	-6	2	/	0	56*	-4	56*	16*
Cn1c(=O)c2cc(NC(=O)NCc3ccccc3)ccc2n1C/C=C/c1ccccc1	/	/	/	0	5	/	/	/
CCOc1ccc(/C=C2\SC(=S)N(NS(=O)(=O)c3ccccc3)C2=O)cc1OC	-7	/	24	0	79*	-2	71*	35*
Cc1c(Cc2ccccc2)c(=O)oc2c(C)c(OC(C)C(=O)N[C@@H](Cc3ccccc3)C(=O)O)ccc12 (some centres not stated)	-8	97*	13	0	48*	0	61*	23*
Cc1cc(Br)cn2c(Cc3ccccc3C(F)(F)F)c(-c3ccc(F)cc3)nc12	/	/	/	/	55*	/	43*	11*	dCAG dye DR=>30
FC(F)(F)c1ccccc1Cc1c(-c2ccc(Cl)cc2)nc2ccc(Cl)cn12	/	/	/	0	50*	/	32	7.7*
O=C1c2ccccc2NC(c2cc(Cl)cc(Cl)c2O)N1CCc1ccccn1 (configuration not stated)	/	/	/	/	7	/	/	/
O=C(CNC(=O)c1ccc(Cl)cc1)Nc1ccccc1C(F)(F)F	-3	-3	15	0	-2	2	/	/
CC(C)(C)c1ccc(/C=C2\Oc3cc(O)ccc3C2=O)cc1	-6	/	14	0	58*	0	50*	16*
COc1ccc(-n2c(SCC(=O)NNC(=S)Nc3ccccc3)nc3ccccc3c2=O)cc1	/	/	/	/	50*	/	43*	16*
Cc1ccc(OCc2nn3c(C4CCCCC4)nnc3s2)cc1	/	/	/	/	-1	/	/	/
